Where a structure was tested more than once in an assay, its records may differ in their call. The source made the active and inactive calls. Rule for the calls: active = hit-call score of the fitted dose curve at least 0.9, where 1 is the maximum; inactive = score below 0.9.
Assay: CCTE_Harrill_HTTr_Viability_MCF7: CCTE's 6-hour Cell Viability Assessment for the High-Throughput Transcriptomics (HTTr) Platform, in MCF-7 cells cultured in DMEM + 10% fetal bovine serum, Harrill Lab (AID 2284010)
Excerpt: This is a cell-based assay that evaluates cell viability using high content imaging to evaluate membrane integrity using propidium iodide dye exclusion in a 384 well format.One of seven assay components measured from the CCTE_Harrill_HTTr_Viability assay. This was part of a full screening experiment. This is a cell-based assay that evaluates cell viability in MCF-7 cells cultured in DMEM + 10% fetal bovine serum. High content imaging is used to evaluate membrane integrity using propidium iodide dye exclusion. Measurements are taken at 6 hours after chemical dosing in 384-well format.The assay component endpoint CCTE_Harrill_HTTr_Viability_MCF7 was analyzed with bidirectional fitting relation to DMSO as the negative control and baseline of activity. Using a type of viability reporter, gain-of-signal activity can be used to evaluate membrane integrity using propidium iodide dye exclusion to understand changes in cytotoxicity. To generalize the intended target to other relatable targets, this assay endpoint is annotated to cell cycle, where the subfamily is cytotoxicity.
Chemicals were tested in MCF7 cells in an eight point dilution series with a six hour exposure duration.

Row | SMILES | outcome | AC50
1 | CCOC(=O)C=Cc1ccccc1 | inactive | –
2 | COc1ccc2[nH]cc(CCNC(C)=O)c2c1 | inactive | –
3 | CN(C)CCC=C1c2ccccc2CCc2ccccc21 | inactive | –
4 | CC(=O)OC/C=C(C)/C=C/C=C(C)/C=C/C1=C(C)CCCC1(C)C | inactive | –
5 | O=C(O)c1cc2ccccc2cc1O | inactive | –
6 | O=C(O)c1cc(C(=O)O)c(C(=O)O)cc1C(=O)O | inactive | –
7 | C=C(C)C(N)=O | inactive | –
8 | Brc1cc(Br)cc(Br)c1 | inactive | –
9 | O=C1CCCCCCCCCCCC(=O)OCCO1 | inactive | –
10 | CC(O)COCC(C)O (stereo not given) | inactive | –
11 | O=C(O)c1ccccc1O | inactive | –
12 | CCCCOC(=O)C(C)OC(=O)CCC (stereo not given) | inactive | –
13 | CCCCCC1CCC(=O)O1 (stereo not given) | inactive | –
14 | NC(=O)c1cnccn1 | inactive | –
15 | NC(=O)c1cccnc1 | inactive | –
16 | CC(=O)CC(=O)N(C)C | inactive | –
17 | CN(C)CCCNCCCN(C)C | inactive | –
18 | Cc1cccc(O)c1 | inactive | –
19 | OCC=Cc1ccccc1 | inactive | –
20 | O=C(O)C1=NN(c2ccc(S(=O)(=O)O)cc2)C(=O)C1 | inactive | –

Row | SMILES | outcome | AC50
21 | COc1ccc(C(C)=O)cc1 | inactive | –
22 | CNC(=C[N+](=O)[O-])NCCSCc1ccc(CN(C)C)o1 | inactive | –
23 | O=C1OC2(c3ccc(O)cc3Oc3cc(O)ccc32)c2ccccc21 | inactive | –
24 | CC12CCC(C1)C(C)(C)C2O (stereo not given) | inactive | –
25 | CN(C)C(=O)Nc1ccccc1 | inactive | –
26 | CCCCOCCOCCOCCO | inactive | –
27 | CC/C(=C(\c1ccccc1)c1ccc(OCCN(C)C)cc1)c1ccccc1 | inactive | 67.3 µM (active)
28 | Cc1cccc(C)c1 | inactive | –
29 | C[C@H](CCC(=O)O)[C@H]1CC[C@H]2[C@@H]3CC[C@@H]4C[C@H](O)CC[C@]4(C)[C@H]3CC[C@]12C | inactive | –
30 | CC1=CCC(C(C)(C)O)CC1 (stereo not given) | inactive | –
31 | c1ccc2c(c1)-c1ccc3ccc4cccc5cc-2c1c3c45 | inactive | –
32 | C[C@]12CC[C@@H]3c4ccc(O)cc4CC[C@H]3[C@@H]1CC[C@@H]2O | inactive | –
33 | CC(C)Cc1ccc(C(C)C(=O)O)cc1 (stereo not given) | inactive | –
34 | C=C1CC/C=C(\C)CC[C@@H]2[C@@H]1CC2(C)C | inactive | –
35 | COC(=O)c1ccc(C(=O)OC)cc1 | inactive | –
36 | CC(=O)CCc1ccc(O)cc1 | inactive | –
37 | CCCCOCCOCCO | inactive | –
38 | COc1ccccc1O | inactive | –
39 | CC(O)CN (stereo not given) | inactive | –

Source: PubChem BioAssay (EPA / NIEHS)
